Assay outcomes: PubChem BioAssay, National Center for Advancing Translational Sciences (NCATS)
RORg inh: qHTS for inhibitors of ROR gamma transcriptional activity; Nuclear receptor ROR-gamma (Mus musculus), P51450; Drosophila S2 Gal4-RORgamma UAS-luciferase reporter, 20 h; Potency, µM (titrated, usually from 53.6 µM), for inactives: at the top dose activity change, negative = inhibition, actives largely listed as inhibitors; 310,000 compounds, 5.4% hits; AID 2551, 2010; note: potency is the fitted concentration of half-maximal effect; nearly all actives have a fitted effect of over 60% in size
Target sequence (P51450 whole entry, looked up, the tested form may be a part): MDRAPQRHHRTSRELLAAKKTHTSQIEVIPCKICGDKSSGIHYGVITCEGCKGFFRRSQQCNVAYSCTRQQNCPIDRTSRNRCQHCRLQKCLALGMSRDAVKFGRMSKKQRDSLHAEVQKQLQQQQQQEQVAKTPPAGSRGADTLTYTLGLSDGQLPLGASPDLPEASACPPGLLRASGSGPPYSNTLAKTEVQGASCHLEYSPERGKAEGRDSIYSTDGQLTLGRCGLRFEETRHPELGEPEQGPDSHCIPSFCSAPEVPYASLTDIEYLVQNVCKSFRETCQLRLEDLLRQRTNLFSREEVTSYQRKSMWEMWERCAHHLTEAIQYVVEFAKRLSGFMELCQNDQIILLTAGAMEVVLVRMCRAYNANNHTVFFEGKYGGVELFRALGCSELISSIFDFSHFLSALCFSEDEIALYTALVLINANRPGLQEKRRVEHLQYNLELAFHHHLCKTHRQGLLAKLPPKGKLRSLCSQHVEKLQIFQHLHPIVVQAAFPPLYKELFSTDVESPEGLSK
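Stable Schneider cell line, Gal4 DNA-binding domain fused to ROR gamma, UAS-luciferase. Cmpd 1 hr RT → CuSO4 700 uM final → 20 hr RT → luciferase reagent 10 min → luminescence.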
IL-1B inflam inh: qHTS for Inhibitors of Inflammasome Signaling: IL-1-beta AlphaLISA Primary Screen. THP-1 LPS/ATP IL-1B secretion, AlphaLISA, 16 h; hits give low values. AID 743279, 2014. 360,000 compounds, 4.7% hits. activity change, % at 57.5 µM; in the data active = activity change below about -50%; inconclusive = mostly about -30% to -49%
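Secreted IL-1B measured by AlphaLISA bead assay after 16 h compound exposure of THP-1 cells; compounds (final up to 57.5 uM) added 1 h before LPS (250 ng/mL) and ATP (1.25 mM) stimulation; lower signal means less secretion.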
DT40 TDP1 CPT: qHTS for Inhibitors of human tyrosyl-DNA phosphodiesterase 1 (TDP1): qHTS in cells in presence of CPT; chicken DT40 Tdp1-/-;hTDP1 cells + 20 nM CPT, ATP luminescence, 48 h; Potency, µM (series often up to 46.2 µM), inactives show top-dose activity change, negative = growth inhibition, most hits filed as inhibitors; 420,000 compounds, 12% hits; note: potency is the fitted concentration of half-maximal effect; nearly all actives have a fitted effect of over 55% in size
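Chicken DT40 Tdp1-/- cells stably complemented with human TDP1 were seeded at 400 cells/well in medium containing 20 nM camptothecin, exposed to pin-transferred compounds, and grown at 37 °C for at least 48 hr. Viability was read as ATP luminescence.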
Gal4-VP16 FLuc: VP16 counterscreen qHTS for inhibitors of ROR gamma transcriptional activity. Drosophila S2 Gal4-VP16 UAS-luciferase, luminescence, 20 h. Potency, µM (doses to about 53.6 µM), inactives show at the highest dose activity, negative = inhibition, actives largely listed as inhibitors. 310,000 compounds, 3.5% hits. AID 2546, 2010;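 note: Gal4-VP16 expression switched on by copper sulfate through the metallothionein promoter; potency is the fitted concentration of half-maximal effect; nearly all actives have a fitted effect of over 50% in size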
LDHA block: qHTS assay for inhibitors of human lactate dehydrogenase. L-lactate dehydrogenase A chain (Homo sapiens), P00338. purified LDHA, NADH/diaphorase-resazurin fluorescence; hits give low values. activity change, % (values are at about 110 or 230 µM). 480,000 compounds, 0.15% hits; in the data active = activity change below about -30%; inconclusive = mostly about -25% to -30%;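 note: plate controls were DMSO wells for no effect and wells without enzyme for full effect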
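Resorufin fluorescence (ex540/em590), read at 0 and 20 min after diaphorase/resazurin addition, reports the NADH left after a 5 min room-temperature reaction of 2 nM human LDH5 with 0.06 mM NADH and 0.2 mM pyruvate.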
DT40 TDP1 no CPT: qHTS for Inhibitors of human tyrosyl-DNA phosphodiesterase 1 (TDP1): qHTS in cells in absence of CPT; DT40 Tdp1-/- hTDP1 cells, no CPT, ATP luminescence, 48 h; Potency, µM (highest dose often 46.2 µM), inactives show at the top dose activity change, negative = growth inhibition, hits mostly inhibitors; 420,000 compounds, 15% hits; AID 686978, 2013; note: potency is the fitted concentration of half-maximal effect; nearly all actives have a fitted effect of over 55% in size
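Luminescent ATP content (CellTiter-Glo) served as the growth readout. Knockout chicken DT40 cells expressing human TDP1 were exposed to compounds without camptothecin for a minimum 48 hr at 37 °C.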
Active calls of the source: *; i = inactive; ? = inconclusive; · = not tested or not shown; ! = not confirmed by another sample; [ ] = another dose, or the depositor's remark. A selection: hits, their analogues and other compounds. The true share with any hit is near 18%. Unless noted, calls come from the whole dose curve; as a rule, active = well fitted curve in the direction sought with a large enough effect; inconclusive = small, poorly fitted or top-dose-only effect, or another doubt; inactive = no such curve, though single readings can be large; an effect the other way counts as inactive or inconclusive. Unless noted, % is set by controls: 0 for no effect and ±100 for the full control effect.

SMILES	RORg inh	IL-1B inflam inh	DT40 TDP1 CPT	Gal4-VP16 FLuc	LDHA block	DT40 TDP1 no CPT
N#C/C(=C\c1ccc(-c2cccc(Cl)c2)o1)c1nc2ccccc2[nH]1	·	·	·	·	13	·
NC(=O)CSc1nc(-c2cccs2)nc2ccccc12	·	·	·	·	-6	·
COc1ccccc1CN(CC(=O)NCc1ccc2c(c1)OCO2)C(=O)c1ccc2c(c1)OCCO2	-4%	0	?	-8%	1	21µM*
COc1ccc(C2(O)C(=O)Nc3ccc(C)cc32)cc1 (stereo not drawn)	-6%	25	7%	1%	-7	4%
CC1(C)C(=O)N(CC(=O)NC2CCCc3ccccc32)c2ccccc21 (stereo not drawn)	·	·	·	·	-1	·
NC(=O)c1ccccc1NCC(=O)c1ccc(F)cc1	8%	39	-28%	8%	-7	-21%
Cn1nc(-c2ccccc2F)c2cc(C(=O)Nc3ccc4c(c3)OCCO4)sc21	?	-65*	?	21%	-7	21µM*
COc1ccc(-c2cc(C(=O)OCC(=O)N(C)C3CCS(=O)(=O)C3)c3ccccc3n2)cc1OC (stereo not drawn)	32%	-62*	?	-13%	0	?
C=CC[n+]1c(/C=C/c2ccc(OC(C)=O)c(OC)c2)ccc2ccccc21	-41%	-99*	7.3µM*	-35%	3	12µM*
C=CCNC(=O)NC(=O)CN(C)Cc1ccc(C(F)(F)F)cc1	·	·	·	·	3	·
C=CCn1c(O)c(N=NC(=S)Nc2ccccc2F)c2ccccc21	0.79µM*	77	4.1µM*	1.8µM*	0	2.6µM*
COc1ccc2[nH]cc(/C=C/C(=O)c3ccccc3)c2c1	24%	-104*	?	2%	3	?
CC(NC(=O)CSC1=NCCS1)C1CC2CCC1C2 (stereo not drawn)	·	·	·	·	-6	·
COc1ccc(C2/C=C\CN(C(=O)C3CCCC3)CC(=O)N2Cc2ccc(F)cc2)cc1 (stereo not drawn)	35%	20	21µM*	4%	0	?
O=C(c1ccccc1-c1ncc(-c2ccc(F)cc2)o1)N1CCCC1	·	·	·	·	-11	·
CCCNc1c(NS(=O)(=O)c2ccccc2)c(=O)oc2ccccc12	·	·	·	·	7	·
CCC(CC)C(=O)N(C)c1c(C)nc2c(OCC3CCCCC3)cccn12	·	-16	?	·	-7	13µM*
Cc1ccc(C(CNS(=O)(=O)c2ccc(F)cc2C)N2CCN(C)CC2)cc1 (stereo not drawn)	·	-24	18µM*	·	-8	?
Cn1cc(C(=O)c2ccc(Cl)cc2Cl)cc1C(=O)N/N=C(\N)COc1ccc(F)cc1	2.2µM*	-1	?	2.5µM*	-3	16µM*
CCC1(C)NC(=O)N(NC(=O)CCc2c[nH]c3ccccc23)C1=O (stereo not drawn)	·	·	·	·	-8	·
O=S(=O)(c1ccc2ccccc2c1)N1CCOCC1	3%	-12	-5%	7%	-5	0%
CSc1ccc(C(C)NC(=O)c2ccccc2Cl)cc1 (stereo not drawn)	·	·	·	·	0	·
C=CC(=O)N1C/C=C\C(c2ccc(OC)cc2)N(Cc2ccc(F)cc2)C(=O)C1 (stereo not drawn)	-25%	-61*	?	8%	-12	-21%
Cc1c(C(=O)NC2=NCCS2)oc2c(Cl)cccc12	·	·	·	·	21	·
C=CCn1c(-c2c(C)nc3cc(C)ccn23)n[nH]c1=S	?	-2	3%	?	-3	-4%
SMILES	RORg inh	IL-1B inflam inh	DT40 TDP1 CPT	Gal4-VP16 FLuc	LDHA block	DT40 TDP1 no CPT
CCn1c(N2CCN(S(=O)(=O)c3ccc(Cl)cc3)CC2)nc2ccccc21	?	-87*	15µM*	?	-5	15µM*
Cc1c(Cl)cccc1NC(=S)N=Nc1c(O)n(CN2CCOCC2)c2ccccc12	1.8µM*	3	5.8µM*	5µM*	-5	1.5µM*
CCOC(=O)[C@]12CCC=C1N(Cc1ccco1)C(=O)[C@H](CC(=O)NCc1cccc3ccccc13)C2	·	-14	-16%	·	0	-17%
CCOc1cccc(OCCn2c(-c3ccc(OC)cc3)nc3ccccc3c2=O)c1	·	·	·	·	-5	·
CC(C)COCC(CN(Cc1ccccc1)c1ccccc1)N1CCCC1 (stereo not drawn)	?	-83*	10µM*!	?	-9	26µM*
C=CCN(C(=O)c1cccc(N2C(=O)C3CC=CC(C)C3C2=O)c1)c1ccccc1 (stereo not drawn)	27%	35	?	-8%	-8	4.6µM*
CC(NC(=O)c1cc(-c2ccncc2)nc2ccccc12)c1ccco1 (stereo not drawn)	·	·	·	·	0	·
COc1ccc(NC(=O)COc2cc(C)cc(C)c2)cc1S(=O)(=O)N1CCCCC1	·	-8	7.3µM*	·	1	8.2µM*
O=C(C[C@@H]1C/C=C\CC[C@@H](Cc2ccc(F)cc2)C(=O)OC[C@@H]2CCCN2C1=O)NCCO	·	16	-4%	·	-1	?
Cc1ccc2nc(-c3ccc(NC(=O)CSc4ccccc4)cc3)[nH]c2c1	?	34	10µM*	?	-7	16µM*
CCOc1ccccc1OCCCC(=O)N1CCN(S(=O)(=O)c2ccc(Cl)cc2)CC1	·	-12	?	·	-2	18µM*
CC(C(=O)N(C)Cc1ccccc1)S(=O)(=O)Cc1ccc(Cl)c(Cl)c1 (stereo not drawn)	·	·	·	·	0	·
CC1CCN(C(=O)CSc2nc3c(c(=O)n2C)SC(C)C3)CC1 (stereo not drawn)	4%	i	?	-2%	2	21µM*
CC(C)(C)NC(=O)C(c1c[nH]c2ccccc12)N(C(=O)Cn1nnc(-c2ccc(F)cc2)n1)c1cccc(O)c1 (stereo not drawn)	?	?	?	-13%	-1	21µM*
C=CC(=O)Nc1sc2c(c1C(N)=O)CCCC2	·	-109*	15µM*	·	-1	?
Cc1oc(-c2ccccc2)nc1CC(=O)Nc1ccc2ccccc2c1	·	·	·	·	7	·
C(#Cc1cc(-c2ccccc2)nc(-c2ccccc2)c1)c1ccccc1	·	·	·	·	1	·
CCc1nc2ccccc2c(=O)n1/N=C/c1ccc(OC)cc1	·	-3	-26%	·	2	-16%
Cn1c(=O)c2c(nc(NCCO)n2Cc2ccccc2Br)n(C)c1=O	·	·	·	·	-8	·
COc1ccc(F)cc1-c1cc(C(=O)NCc2ccccc2)[nH]n1	·	-67*	-22%	·	-5	?
